Measurements: article PMC4336329 (PLoS ONE, 2015)
Screen size: about 310,000 compounds; about 14,000 (4.5%) showed an effect of 50% or more. The effect is printed as a negative number. For the sample, strong results were picked, then their nearest neighbours and some compounds at random.

Target: human ether-à-go-go-related gene (hERG) potassium channel (human, UniProt Q12809)
Test: primary screen, population patch clamp on CHO cells stably expressing hERG; higher = less effect of the substance
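Further: peak tail current of the secondary pulse compared with the same well before compound.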

Sequence of human ether-à-go-go-related gene (hERG) potassium channel (Q12809 whole entry, looked up): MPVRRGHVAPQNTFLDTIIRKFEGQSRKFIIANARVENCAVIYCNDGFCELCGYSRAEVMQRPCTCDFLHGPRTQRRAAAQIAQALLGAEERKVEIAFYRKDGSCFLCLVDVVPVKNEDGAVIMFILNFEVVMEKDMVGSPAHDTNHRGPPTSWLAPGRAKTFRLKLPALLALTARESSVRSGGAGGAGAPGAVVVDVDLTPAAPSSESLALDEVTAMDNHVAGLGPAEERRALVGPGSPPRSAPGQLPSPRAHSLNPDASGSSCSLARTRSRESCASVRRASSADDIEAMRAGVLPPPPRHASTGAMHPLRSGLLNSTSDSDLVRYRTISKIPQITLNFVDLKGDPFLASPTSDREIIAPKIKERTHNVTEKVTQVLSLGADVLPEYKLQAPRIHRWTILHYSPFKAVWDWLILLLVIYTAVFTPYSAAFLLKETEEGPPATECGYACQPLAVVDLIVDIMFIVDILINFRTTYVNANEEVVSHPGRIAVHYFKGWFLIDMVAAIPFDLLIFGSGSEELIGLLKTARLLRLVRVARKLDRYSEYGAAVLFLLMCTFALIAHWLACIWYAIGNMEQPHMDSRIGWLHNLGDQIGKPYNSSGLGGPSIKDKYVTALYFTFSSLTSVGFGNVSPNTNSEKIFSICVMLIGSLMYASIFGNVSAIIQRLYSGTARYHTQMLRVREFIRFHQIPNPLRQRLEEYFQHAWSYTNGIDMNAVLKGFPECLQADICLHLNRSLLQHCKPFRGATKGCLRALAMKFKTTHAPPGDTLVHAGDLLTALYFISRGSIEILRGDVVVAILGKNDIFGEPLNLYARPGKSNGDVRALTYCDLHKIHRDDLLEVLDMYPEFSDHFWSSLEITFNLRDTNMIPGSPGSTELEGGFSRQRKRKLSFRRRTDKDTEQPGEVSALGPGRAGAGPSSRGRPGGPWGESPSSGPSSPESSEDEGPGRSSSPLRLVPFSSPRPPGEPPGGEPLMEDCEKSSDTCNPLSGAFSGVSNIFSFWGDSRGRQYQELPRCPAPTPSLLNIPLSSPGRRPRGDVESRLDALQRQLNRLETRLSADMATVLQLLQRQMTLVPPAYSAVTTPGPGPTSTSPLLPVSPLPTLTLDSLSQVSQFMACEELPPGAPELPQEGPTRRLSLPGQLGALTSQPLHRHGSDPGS

SMILES | hERG current change (%, negative = inhibition) at 10uM [%]
Cn1cc(CN2CC3C[C@@H]4CC2C[C@H](C3)C4)c(-c2ccc3c(c2)OCCO3)n1 | -8.66
Cc1cc(C)n(CCCNC(=O)Cn2nnnc2CN2C[C@@H](C)O[C@@H](C)C2)n1 | 6.72
Cc1cc(Br)ccc1OCCCCNC(C)(C)C.O=C(O)C(=O)O | -53.9
CC(C)(C)c1nc2scc(-c3ccc(Br)cc3)c2c(=O)o1 | 7.26
COCC1CCCN(Cc2nc(C(c3ccccc3)c3ccccc3)no2)C1 (centres unmarked) | -19.6
Cc1oc(-c2ccc(Cl)cc2)nc1CS(=O)CC(=O)NCCCN1CC(C)CC(C)C1 (centres unmarked) | -65.5
Cc1nn(-c2ccccc2)c(N)c1Sc1cccc([N+](=O)[O-])c1.Cl | -65.9
Cc1ccc(-c2c(C(=O)NCc3ccccc3)oc(=O)c3ccccc23)cc1 | 1.98
CC(=O)Nc1cc(C(=O)N(C)Cc2ccco2)ccc1Sc1ccc(Cl)cc1 | -66.7
O=C(O)Cn1ccnc1 | 4.81
COc1ccc(CC(=O)NNC(=O)CCc2ccccc2)cc1OC | 14.8
COC(=O)CNC(=O)CSc1nnc(-c2ccc(OC)cc2)n1CC(C)C | 4.97
CN1CCC(N(C)C(=S)Nc2ccc(F)cc2)CC1 | 21.3
COC1=CC(=O)OC12CCCCC2 | 8.91
O=C(NCCO)c1ccc2[nH]c3ccccc3c2c1 | 9.18
O=C(NCC(=O)N1CCN(c2ccc(C(F)(F)F)cn2)CC1)c1ccc(Br)o1 | -71.8
COc1ccc(CCNC(=O)c2cc(S(=O)(=O)N(C)C)ccc2N2CCCC2)cc1OC | 5.99
O=C(NC1=NCCS1)c1ccc(Cl)c(S(=O)(=O)N2CCCCC2)c1 | -2.52
CCOC(=O)[C@@H]1[C@H]2COc3ccc(Br)cc3[C@H]2N2C(=O)N(c3ccc(Br)cc3)C(=O)[C@]12C | 7.88
Cc1ccc(C)c(OCC(O)CN2CCc3ccccc3C2)c1C.Cl (centres unmarked) | -65.3
CCOC(=O)N1CCN(c2ccc(O)cc2)CC1 | 15.6
CCc1c(C)sc(NC(=O)c2cc(-c3ccc(O)cc3)on2)c1C#N | 11.2

SMILES | hERG current change (%, negative = inhibition) at 10uM [%]
O=C1CC2(CCCCC2)Oc2ccc(OCC(=O)N3CCOCC3)cc21 | 3.3
COc1ccccc1NC(=O)CN1CCC(c2nc3ccccc3[nH]2)CC1 | -43.6
CCn1c(SCc2ccc(C(=O)Nc3cc(C)cc(C)c3)cc2)nnc1-c1ccncc1 | -59.2
CCN(c1ccccc1)S(=O)(=O)c1ccc(Cl)c(NC(=O)CN2CCCCCC2)c1.O=C(O)C(=O)O | 10.1
CN(Cc1ccccc1)S(=O)(=O)c1ccc(Cl)c(C(=O)NCCc2ccccn2)c1 | -61.8
COc1ccc(NC(=O)c2cc(-c3ccc(C)cc3)on2)cc1OC | 19.4
CCCCCn1c(=O)c(C(=O)c2ccccc2)nc2ccccc21 | -77.6
Cc1cccc(NC(=O)c2cc(-c3cc(Cl)ccc3O)n[nH]2)c1 | 18.2
CC1CCCC(NC(=O)COC(=O)Cc2c[nH]c3ccccc23)C1C (centres unmarked) | -14
COc1cc(OC)c(OC)cc1CN(C)CC1CCCN(CCc2ccccc2F)C1 (centres unmarked) | -2.33
CN1CCN(C(=O)c2cn(-c3ccccc3)nc2-c2cccnc2)CC1 | -18.4
COc1ccc(N(CC(=O)NC2CCCCC2)C(=O)c2ccc(C)s2)c(OC)c1 | -18.1
CCOc1cc(N2CCOCC2)c(OCC)cc1NC(=O)CN1CCC(Cc2ccccc2)CC1 | -3.67
Cc1nc2ncnn2c(C)c1CCC(=O)N1CCN(Cc2ccccc2)CC1 | -7.67
O=C(CCn1c(=O)c2ccccc2n(Cc2ccccc2)c1=O)NC1CCN(Cc2ccccc2)CC1 | -42.5
CN1CCN(S(=O)(=O)c2cccc(C(=O)N3CCN(c4ccccc4F)CC3)c2)CC1 | -0.195
COCC(=O)N1CCC(Oc2ccc(C(=O)NCCCC3CCCC3)cc2)CC1 | -71.5
O=C(OCCNc1ccc(C(F)(F)F)cc1[N+](=O)[O-])c1cc2ccccc2oc1=O | 4.72
CCC(CC)C(=O)NCCc1ccc(F)cc1 | 12.1
Cc1ccc(N2C(=O)CC(C)CC2=O)cc1 | 21.2
Cc1ccc(C)c(N2CCN(C(=O)c3ccc(CS(=O)Cc4cccc(Cl)c4)o3)CC2)c1 (centres unmarked) | -6.6
COCCn1nnnc1C(c1ccc2ncccc2c1)N1CCN(c2ccccc2F)CC1 (centres unmarked) | -19.4

SMILES | hERG current change (%, negative = inhibition) at 10uM [%]
CCOc1ccc(CCNC(=O)COC(=O)c2ccc(C)s2)cc1OCC | 14.6
CCOc1ccc(NC(=O)CN2CCN(C3c4ccccc4-c4ccccc43)CC2)cc1 | -40.3
Cc1ccc(NC(=O)CNCc2ccccc2)c(Br)c1 | 0.831
Cc1ccc(C)c(S(=O)(=O)N2CCN(CC(=O)NC(=O)NCc3ccccc3)CC2)c1 | -9.97
Cc1cccc(N(Cc2ccccc2)C(=O)c2cc(S(=O)(=O)N3CCOCC3)ccc2F)c1 | -5.69
O=C(NC(=S)N1CCOCC1)c1cc2ccccc2o1 | 12.7
Cc1ccc(COC(=O)c2cc(S(=O)(=O)N3CCCCC3)ccc2N2CCOCC2)cc1 | -13.9
COc1ccc(N2CCN(C(=O)CC34CC5CC(CC(C5)C3)C4)CC2)c([N+](=O)[O-])c1 | 0.229
CCOC(=O)C1=C(O)C(=O)N(c2ccccc2)C1c1cccc([N+](=O)[O-])c1 (centres unmarked) | -26.7
COc1ccc(CCn2c(=N)c(C(=O)NC3CCCCC3)cc3c(=O)n4ccccc4nc32)cc1 | -79.4
CC12CC[C@H]3[C@@H](CCC4(O)C[C@H](O)CCC34/C=N/NC(=O)c3ccc(O)cc3)C1(O)CCC2C1=CC(=O)OC1 (some centres unmarked) | 15
Cc1c(C#N)c(NC(=O)c2ccccc2)n(Cc2ccccc2)c1C | 2.21
CN(c1ccc(-c2csc(NC(=O)C3CC(=O)N(Cc4ccco4)C3)n2)cc1)S(C)(=O)=O (centres unmarked) | -19
COc1cc(/C=C/C(=O)c2ccc(Cl)s2)cc(OC)c1O | -74.4
COc1ccc(C2C3=C(CC(C)(C)CC3=O)Oc3ncn(Cc4ccco4)c(=N)c32)cc1 (centres unmarked) | -68.3
CCn1c(SCC(=O)Nc2nonc2C)nnc1-c1ccoc1C | -1.18
C/C(=N/NC(=O)CNC(=O)c1cccs1)c1ccco1 | 11.7
COc1cc(CNC2CCCc3ccccc32)cc(OC)c1OC.O=C(O)C(=O)O (centres unmarked) | -13.9
O=C(Oc1ccc(/C=N/NC(=O)c2ccccn2)cc1)c1cccc(Br)c1 | 11.4
COc1ccc(/C=N/NC(=O)CCC(=O)Nc2ccc(F)cc2)c(OC)c1 | 14.9
COc1ccc(NC(=O)COC(=O)c2ccc(NS(=O)(=O)/C=C/c3ccccc3)cc2)cc1 | 0.149
CC(C)COC(=O)C1C2C=CC3(CN(C4CCCC4)C(=O)C13)O2 (centres unmarked) | -15.4

SMILES | hERG current change (%, negative = inhibition) at 10uM [%]
COc1ccc(CNc2ncc(-c3ccccc3)n2C)cc1 | -32.6
COc1ccccc1C(=O)N(C1=NC(C)CS1)c1ccc(Cl)cc1 (centres unmarked) | 7.94
Cc1ccc(OCCN2CCN(C(=O)CCC(=O)Nc3nnc(C)s3)CC2)cc1 | -7.69
COc1ccc(-c2nnc(OC)c3ccccc23)cc1 | -7.99
Cc1cc(NC(=O)C2CCCN2C(=O)Nc2cccc(Cl)c2)ccc1-n1cnnn1 (centres unmarked) | -48.3
COc1ccccc1CCC(=O)Nc1nc2ccccc2[nH]1 | 15.7
COc1cccc(NC(=O)Cn2c(=O)n(CCC(=O)NC3CCN(Cc4ccccc4)CC3)c(=O)c3ccccc32)c1 | -57.6
Cc1cc(C)cc(NC(=O)C(NCC2CCCO2)c2ccccc2)c1.O=C(O)C(=O)O (centres unmarked) | -35.5
C=CCn1c(O)c(C(C)=Nc2cccc(C(=O)O)c2)c(=O)[nH]c1=O | 1.4
COc1cccc(S(=O)(=O)N2CCN(Cc3ccc4c(c3)OCO4)CC2)c1 | -24.4
CCOC(=O)NCc1ccc2c(c1)OCO2 | 19.7
Cc1cc(C)nc(/N=C(\N)Nc2ccc(OCCC(C)C)cc2)n1 | -71.8
CCOc1ccc(N(CC(=O)NCc2ccc(F)cc2)C(=O)c2ccco2)cc1 | -54.6
O=C(c1oc(=O)c2ccccc2c1-c1ccccc1)N1CCOCC1 | -24.6
Cc1cc(Nc2cccc([N+](=O)[O-])c2)c2cccc(C)c2n1.Cl | -77.3
CN1CCN(C(=O)c2ccccc2NC(=O)CCN2C(=O)c3ccccc3C2=O)CC1 | -3.71
COc1ccc(CC(=O)OCCN(C)C)cc1.Cl | 11.8
CCOC(=O)c1ccc(S(=O)(=O)N2CCN(C(C)=O)CC2)cc1 | 0.122
Nc1nc2ccccc2n1CCOc1ccc(Br)cc1 | -61.2
O=C(CCN1CCCCO1)N1CCCC(Nc2cccc(F)c2)C1 (centres unmarked) | 14
